Results published in PubChem BioAssay (NCI).
The panel holds about 83,000 compounds, 20% with a hit somewhere; the sample as a whole holds those more often.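 Note: values are percent growth. 100 is the growth of untreated cells, values between 100 and 0 indicate rising inhibition; between -100 and 0 indicates cell death.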 A number with no mark means an inactive call. The source made the active and inactive calls. Rule for the calls: active = growth percent below 10; inactive = the rest.

Columns and labels:
Assay in all cases: NCI-60 one-dose screen, 48 h (100 = growth as untreated, 0 = no growth, -100 = all killed)
Conditions in all cases: 10 µM unless noted
SR leukemia = system: SR leukemia
RPMI-8226 leukemia = system: RPMI-8226 leukemia
OVCAR-8 ovarian = system: OVCAR-8 ovarian
OVCAR-5 ovarian = system: OVCAR-5 ovarian
OVCAR-4 ovarian = system: OVCAR-4 ovarian
SK-OV-3 ovarian = system: SK-OV-3 ovarian
IGROV1 ovarian = system: IGROV1 ovarian
OVCAR-3 ovarian = system: OVCAR-3 ovarian
HS 578T breast = system: HS 578T breast
NCI/ADR-RES ovarian = system: NCI/ADR-RES ovarian
T-47D breast = system: T-47D breast
BT-549 breast = system: BT-549 breast
MDA-MB-435 melanoma = system: MDA-MB-435 melanoma
SW-620 colon = system: SW-620 colon
MCF7 breast = system: MCF7 breast
HCT-116 colon = system: HCT-116 colon
HCC-2998 colon = system: HCC-2998 colon
KM12 colon = system: KM12 colon

Compound | growth (SR leukemia) | growth (RPMI-8226 leukemia) | growth (OVCAR-8 ovarian) | growth (OVCAR-5 ovarian) | growth (OVCAR-4 ovarian) [%] | growth (SK-OV-3 ovarian) [%] | growth (IGROV1 ovarian) | growth (OVCAR-3 ovarian) | growth (HS 578T breast) [%] | growth (NCI/ADR-RES ovarian) | growth (T-47D breast) | growth (BT-549 breast) | growth (MDA-MB-435 melanoma) | growth (SW-620 colon) | growth (MCF7 breast) | growth (HCT-116 colon) | growth (HCC-2998 colon) | growth (KM12 colon)
COc1cccc2cc(N(C)c3nc(C)nc4c3CCC4)ccc12 | 9.67% (active) | 29.2% | 10.5% | 52.2% | 47.1 | 19.5 | 24.2% | -18.1% (active) | 17.9 | 12.6% | 50.7% | 1.76% (active) | -3.22% (active) | 19.7% | 15.1% | -14.2% (active) | 17.5% | 0.0953% (active)
CCOC(=O)c1c(C)n2c(=O)cc(C)c3c(OC(C)=O)c(OC(C)=O)cc1c32 | 17.8% | 42.3% | 62.2% | 99.2% | 34.6 | 103 | 76.9% | 6.3% (active) | 91.4 | 33% | 52.7% | 80.3% | 83.3% | 34.8% | 62.2% | 23.3% | 84.4% | 86.7%
COc1ccc(N/N=C/c2ccc3c(c2)Sc2ccccc2N3C)cc1 | 42.2% | 78.2% | 65.9% | 53.3% | 60.7 | 87.4 | 55.8% | 77.7% | 95.1 | 79.6% | 51.9% | 96.1% | 17.6% | 27.1% | 32.3% | 53.6% | 85% | 16.9%
CCCCCCCCNC(=O)[C@@H](N)CSCOC(C)=O | 100% | 87.9% | 85.5% | 103% | 112 | 95.3 | 103% | 97.4% | 93.4 | 82.7% | 96.1% | 111% | 19.1% | 84.6% | 108% | 92.7% | 101% | 38.1%
COc1cccc(CNc2nnc(C)c(C)n2)c1O | 102% | 100% | 99.2% | 108% | 103 | 87 | 107% | 110% | 108 | 104% | 94% | 101% | 111% | 109% | 97.3% | 100% | 96.4% | 107%
CCCC1Cc2cc(-n3nc(C)c4c3CC(C)(C)CC4=O)cc(NC3CCC(O)CC3)c2C(=O)N1 (stereo unspecified) | 29.5% | 51% | 40.3% | 58.8% | 62.5 | 17.1 | 24.7% | 52.6% | 59.1 | 47% | 46.9% | 68.4% | 26.8% | 20.4% | 36.5% | 15.4% | 34.2% | 15.5%
Cc1[nH]c(C(=O)Nc2ccccc2OC2CCNC2)c(Cl)c1Cl (stereo unspecified) | 0.45% (active) | 79% | 94% | 95.5% | 79.1 | 99.3 | 66.5% | 84.5% | 93.2 | 86.7% | 83.2% | 88% | 86.4% | 79.8% | 67.3% | 42.8% | 94.4% | 84.2%
CN1CCN(Cn2nc(-c3cc(Cl)cc(Cl)c3Cl)oc2=S)CC1 | 70.4% | 160% | 96% | 93.6% | 92.8 | 100 | 97.8% | 99.2% | 91.2 | 99% | 98.9% | 94.9% | 88.9% | 100% | 97.5% | 97.5% | 105% | 94.2%
COc1ccc(-c2cc(-c3ccc(Nc4nc(Nc5ccc(Cl)cc5)nc(Nc5ccc(Cl)cc5)n4)cc3)no2)cc1 | 2.43% (active) | 12.5% | 85.7% | 86% | 77.4 | 127 | 63.8% | 71.1% | 90.2 | 81.8% | 70.7% | 89.8% | 71.3% | 88.7% | 60.6% | 53.3% | 11.4% | 82%
C=C(C)Cn1c(SCC(=O)c2cccs2)nc2sc3c(c2c1=O)CCCC3 | 44% | 50.7% | 49% | 71.2% | 73.4 | 79.1 | 55.1% | 64.5% | 65.3 | 43.9% | 58.7% | 81.2% | 56% | 38.6% | 46.7% | 29.3% | 76.1% | 42.9%
COc1cc(C2CC(c3cccc(Nc4ccncc4)c3)=Nc3c(N)ncnc3N2)cc(OC)c1OC (stereo unspecified) | 30.1% | 71.8% | 93.6% | 111% | 84.1 | 88.3 | 95.8% | 88.9% | 95 | 96.7% | 62.2% | 113% | 69.7% | 90.6% | 57.6% | 87.9% | 95.4% | 69%
Cc1nc2ccccc2c(/C=C/c2ccc(Cl)cc2)c1C(=O)/C=C/c1ccccc1 | 11.5% | -11.8% (active) | -2.61% (active) | -21.8% (active) | 33.1 | 57.4 | 0.031% (active) | -35.1% (active) | 25 | 0.775% (active) | 9.61% (active) | 26.7% | -53.2% (active) | 1.45% (active) | 11.2% | -53.4% (active) | -12% (active) | 10.7%
CC1(C)CC(=O)C2=C(C1)OC(C(=O)c1ccccc1)C2c1cccc(Oc2ccccc2)c1 (stereo unspecified) | 26.2% | 34.6% | 48.5% | 88.7% | 28.6 | 64 | 89.5% | 64.2% | 68.4 | 38.3% | 5.71% (active) | 40.1% | 44.5% | 54.2% | 28.5% | 33.8% | 71.9% | 37.7%
COc1cc2c(cc1-c1c(C)noc1C)ncc1nc(C3CCOCC3)n(C3CCC(OC(F)F)CC3)c12 (stereo unspecified) | 36.4% | 18% | 69.1% | 71% | 48.8 | 17.3 | 55.7% | 44.7% | 54.9 | 53.7% | 11.3% | 77.1% | 48.9% | 76.3% | 18.5% | 66.1% | 56.5% | 44.3%
CC(C)(C)[C@H](OCc1cn([C@H]2C[C@@H](O)[C@@H](CO)O2)c(=O)[nH]c1=O)c1ccc(C#Cc2ccccc2)cc1[N+](=O)[O-] | 35.7% | 36.8% | 87% | 97.6% | 85 | 93.5 | 88% | 87.7% | 77.9 | 87.5% | 53.6% | 27.6% | 92.6% | 101% | 3.01% (active) | 32.3% | 87.1% | 84.9%
CCCCC1=C(Br)C(=O)c2ncccc2C1=O | 30.8% | 41.7% | 95.4% | 112% | 88.2 | 90.2 | 102% | 57.1% | 104 | 96.8% | 71.2% | 94.4% | 105% | 60.2% | 89.5% | 62.6% | 108% | 96.9%
Cc1cc2nc(C(Cl)Cl)nc(-c3ccccc3)n2n1 | 20.6% | 63% | 49.6% | 78.8% | 33.2 | 60.6 | 71.4% | 36.9% | 52.6 | 48.6% | 61.7% | 86.8% | 68.9% | 29.6% | 41.5% | 41.1% | 28.5% | 18.2%
